Data published in PubChem BioAssay (NCI).
Compounds without any hit were thinned out: in the full panel of roughly 83,000, 20% have a hit.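 48-hour exposure, single concentration, 96-well plates; percent growth endpoint where 0 means no net growth. Active: below 10.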 Calls of active or inactive are those of the source.

These molecules were tested on HL-60(TB) leukemia (assay: NCI-60 one-dose screen, 48 h (100 = growth as untreated, 0 = no growth, -100 = all killed)). Details: 10 µM unless noted.

Question: For COc1ccc(-c2cncnc2N)cc1OC, which growth is on record?
Answer: 95.8% (inactive)

Question: Which growth does the source give for CNCCCNCCCN1C(=O)c2ccc3c4c(ccc(c24)C1=O)C(=O)N(CCCNCc1ccccc1OC)C3=O here?
Answer: -38.1% (active)

Question: With COc1ccc2[nH]c(-c3ccccc3)cc2c1 as the molecule, how does the growth read?
Answer: 60.7% (inactive)

Question: CCOC(=O)c1c2c(n3ccccc13)C(=O)c1ncccc1C2=O was tested. Which growth did it give?
Answer: -28.8% (active)

Question: How did the growth turn out when ClCc1cccc2c(CCl)cccc12 was run?
Answer: 48.2% (inactive)

Question: Which growth does the source give for CCc1nc(N)nc(N)c1C#CC(C)c1ccc(-c2ccncc2)cc1Cl (stereo not given) here?
Answer: -19.9% (active)

Question: Which growth does the source give for Nc1cccc(-c2nc3sccn3c2-c2ccnc(NCCCNS(=O)(=O)c3cccc4ccccc34)n2)c1 here?
Answer: 7% (active)

Question: How did the growth turn out when CCCc1c(OC(=O)c2ccccc2)nc2[nH]c(=O)sc2c1C was run?
Answer: 98% (inactive)

Question: With O=c1[nH]nc(-c2ccccc2)c2sc(NC(=S)Nc3ccc(Cl)cc3)nc12 as the molecule, how does the growth read?
Answer: 72.6% (inactive)

Question: CC(C)c1cccc(C#N)c1 was tested. Which growth did it give?
Answer: 112% (inactive)

Question: For COc1ccc(-c2cc(-c3cc(OC)c(OC)c(OC)c3)nc(N3CCOCC3)c2C#N)cc1, which growth is on record?
Answer: 51.4% (inactive)

Question: For COc1cc(C(=O)c2cnc(-c3c[nH]c4cccc(C)c34)[nH]2)cc(OC)c1OC, which growth is on record?
Answer: -14.9% (active)

Question: How did the growth turn out when COc1cc2oc(-c3cccc(NC(=O)c4ccc5c(c4)OCO5)c3)cc(=O)c2c(OC)c1OC was run?
Answer: 34.6% (inactive)

Question: Which growth does the source give for O=C1C(Cl)=C(Nc2ccccc2)C(=O)c2ccccc21 here?
Answer: -19.5% (active)

Question: CCCC/C(CC)=N\NS(=O)(=O)c1ccc([N+](=O)[O-])cc1 was tested. Which growth did it give?
Answer: 92.2% (inactive)

Question: How did the growth turn out when Oc1cc2ccccc2c(-c2c(O)c(O)cc3ccccc23)c1O was run?
Answer: 19.8% (inactive)

Question: For COc1ccccc1NC(=O)Nc1ccc(-c2nc3ccccc3o2)cc1, which growth is on record?
Answer: 88.5% (inactive)

Question: How did the growth turn out when O=C(CC1Sc2ccccc2NC1=O)NNc1ccc(F)cc1 (stereo not given) was run?
Answer: 14.3% (inactive)

Question: With O=C(CCN1CCCCC1)c1ccc2ccccc2c1 as the molecule, how does the growth read?
Answer: 112% (inactive)

Question: How did the growth turn out when Cc1ccc2oc(=O)cc(-c3cc(-c4cc5ccccc5oc4=O)nc(N)c3C#N)c2c1 was run?
Answer: 93.5% (inactive)

Question: COc1cc2c(=O)n(CC3CCCCC3)c3c4cc[nH]c4ncc3c2cc1OC was tested. Which growth did it give?
Answer: 42.9% (inactive)

Question: Which growth does the source give for CC[n+]1c(/C=C/C=C2\N(C)c3ccccc3C2(C)C)sc2ccccc21 here?
Answer: -30.3% (active)

Question: Which growth does the source give for C=CC(=O)N1CCN(c2ccc3cccc(NC(=O)c4cnc(C)cn4)c3n2)CC1 here?
Answer: 26.6% (inactive)

Question: With C[C@@H]1C=C2C(=O)O[C@@H]3CC[C@H](C1)[C@]23O as the molecule, how does the growth read?
Answer: 72.4% (inactive)

Question: How did the growth turn out when COc1ccc(C2C3=C(COC3=O)N(CCO)c3cc4c(cc32)CCC4)cc1OC (stereo not given) was run?
Answer: 0.0588% (active)

Question: Which growth does the source give for C=CC(=O)Nc1cccc(Oc2nccc(Nc3nnc(-c4ccc(Br)cc4)s3)n2)c1 here?
Answer: 121% (inactive)

Question: C[n+]1c(/C=C/c2c(O)ccc3ccccc23)ccc2ccccc21 was tested. Which growth did it give?
Answer: 17.9% (inactive)

Question: O=C(O)c1cccc(CN2CCN(c3cc4c(cc3F)c(=O)c(C(=O)O)cn4C3CC3)CC2)c1O was tested. Which growth did it give?
Answer: 99.4% (inactive)

Question: With Cc1cccc(Oc2ccc(Nc3ncnc4ccc(NC(=O)CN(C)C)cc34)cc2Cl)c1 as the molecule, how does the growth read?
Answer: -48% (active)

Question: With O=[N+]([O-])c1ccc2[nH]c(=S)n(/C=C(/c3ccc(Cl)cc3Cl)S(=O)(=O)Cc3ccc(Cl)cc3Cl)c2c1 as the molecule, how does the growth read?
Answer: 101% (inactive)

Question: For CCCCCCCCCCCCCC[n+]1cccc(C(N)=O)c1, which growth is on record?
Answer: -55.9% (active)

Question: For Cc1nn2c(/C=C3/C(=O)Nc4ccc(Cl)cc43)c(-c3ccccc3)nc2s1, which growth is on record?
Answer: 81.5% (inactive)

Question: With Cc1ccc(-c2nc(C#N)c(S(=O)(=O)NCCO)o2)cc1 as the molecule, how does the growth read?
Answer: -20.1% (active)

Question: Cc1nc(Nc2nc3ccccc3o2)nc(-c2cccc([N+](=O)[O-])c2)c1C(=O)Nc1ccc(F)c(Cl)c1 was tested. Which growth did it give?
Answer: -22.1% (active)

Question: For COc1ccc2c(c1)OC13Oc4cc(OC)ccc4C=C1CCCC3=C2, which growth is on record?
Answer: 7.56% (active)

Question: For O=C(CN(C(=O)Cn1c(=O)n2nnnc2c2ccccc21)c1ccccc1C(F)(F)F)Nc1ccc(C(F)(F)F)cc1, which growth is on record?
Answer: 101% (inactive)

Question: For COc1ccc(-c2cc(-c3ccc(Cl)cc3)c(C#N)c(=O)n2Cc2ccc(C(=O)Nc3ccccc3N)cc2)cc1, which growth is on record?
Answer: 84.7% (inactive)

Question: With Cc1cc2cn3c4cccnc4[nH]c(=O)c3c2cc1C as the molecule, how does the growth read?
Answer: -32.6% (active)

Question: With CC(=O)CC(C)(C)c1ccc(Cl)cc1 as the molecule, how does the growth read?
Answer: 69.9% (inactive)

Question: How did the growth turn out when CN1C(=O)N(C)C2(c3ccccc3)N(CC(=O)Nc3ccccc3O)C(=O)NC12c1ccccc1 (stereo not given) was run?
Answer: 98.9% (inactive)
